Source: PubChem (National Center for Advancing Translational Sciences (NCATS))
HPGD block: inhibitors of human 15-hydroxyprostaglandin dehydrogenase (HPGD) | 150,000 compounds, 4.3% hits | AID 894 | Potency, µM, inactives show at the highest dose activity change, negative = inhibition, most hits filed as inhibitors | P15428 | purified HPGD, NADH fluorescence kinetic, PGE2 substrate; active means well fitted inhibition curve with a large enough effect, not every such curve was filed as active; inconclusive means small, poorly fitted or top-dose-only effect, or another doubt; inactive means no such curve, though single readings can be large or run the other way; further: potency means the concentration at half of the fitted maximal effect
Target sequence (P15428 whole entry, looked up): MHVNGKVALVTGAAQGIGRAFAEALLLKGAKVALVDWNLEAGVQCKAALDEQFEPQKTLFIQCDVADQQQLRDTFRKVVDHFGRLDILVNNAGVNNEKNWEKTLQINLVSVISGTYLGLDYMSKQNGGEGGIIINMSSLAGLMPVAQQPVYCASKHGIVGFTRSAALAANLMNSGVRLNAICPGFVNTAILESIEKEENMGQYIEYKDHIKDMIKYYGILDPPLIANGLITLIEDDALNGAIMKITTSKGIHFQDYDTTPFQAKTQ
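20 nM HPGD preincubated 15 min at room temperature with compound in 50 mM Tris-HCl pH 8, 0.01% Tween 20. Started with 1 mM NAD+ and 30 uM prostaglandin E2; NADH fluorescence (360/450 nm) read 5 times over 30-s intervals, last minus first.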
12-hLO inh: inhibitors of human 12-lipoxygenase (ALOX12). purified 12-hLO, xylenol orange hydroperoxide absorbance. Potency, µM (series often up to 57.1 µM), for the others: at the top dose activity change, negative = inhibition, hits mostly inhibitors. 150,000 compounds, 0.12% hits. AID 1452; further: potency means the concentration at half of the fitted maximal effect; nearly all actives have a fitted effect of over 55% in size
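Hydroperoxide formation by human 12-lipoxygenase from 40 uM arachidonic acid was followed colorimetrically via ferric-xylenol orange complex, using the 573/405 nm absorbance ratio. Enzyme concentration was 150 nM, with 30 min reaction at room temperature.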
IMPase Li cell: cell-permeable IMPase inhibitors with lithium potentiation | CHO-M1 cells, IP1 TR-FRET (IP-One), carbachol + lithium | Potency, µM (doses to about 59.4 µM), for inactives: at the top dose activity, negative = IMPase inhibition, most hits filed as inhibitors | 210,000 compounds, 0.35% hits | AID 1457;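 further: IP1 builds up when IMPase is blocked and the TR-FRET signal falls; potency means the concentration at half of the fitted maximal effect; plate controls were basal vehicle for no effect and high inhibitor control for full effect; nearly all actives have a fitted effect of over 50% in size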
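CHO cells stably expressing M1 receptor (2000/well) were cultured 16–30 h, then exposed to compounds with a small lithium addition for 30 min at 37C. IP1 was measured by TR-FRET competition; AC50 from Hill fits.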
ALDH1A1 block: blocks purified human ALDH1A1 activity; Purified ALDH1A1, NADH fluorescence, propionaldehyde substrate; Potency, µM (top dose mostly 75.3 µM), inactives show at the highest dose activity, negative = inhibition, actives largely listed as inhibitors; 220,000 compounds, 7.3% hits; AID 1030; active means well fitted inhibition curve with a large enough effect, not every such curve was filed as active; inconclusive means small, poorly fitted or top-dose-only effect, or another doubt; inactive means no such curve, though single readings can be large or run the other way;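 further: potency means the concentration at half of the fitted maximal effect; plate controls were no enzyme wells and a reference inhibitor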
IMPase inh: cell-permeable inhibitors of inositol monophosphatase (IMPase) | inhibition (IP1 accumulation), % at 46.1 µM | 120,000 tested, under 10 active | CHO-M1 cells, IP1 accumulation, HTRF TR-FRET ratio; active means well fitted curve in the direction sought with a large enough effect in the signal ratio, not every such curve was filed as active; inconclusive means small, poorly fitted or top-dose-only effect, or a change in a side signal; inactive means no such curve, though single readings can be large or run the other way; the % refers to the signal ratio;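 further: cells stimulated with carbachol in lithium chloride buffer; plate controls were DMSO basal wells for no effect and reference inhibitor wells for full effect; higher means more IMPase inhibition seen as more IP1 and lower FRET ratio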
Target sequence (P97697 whole entry, looked up): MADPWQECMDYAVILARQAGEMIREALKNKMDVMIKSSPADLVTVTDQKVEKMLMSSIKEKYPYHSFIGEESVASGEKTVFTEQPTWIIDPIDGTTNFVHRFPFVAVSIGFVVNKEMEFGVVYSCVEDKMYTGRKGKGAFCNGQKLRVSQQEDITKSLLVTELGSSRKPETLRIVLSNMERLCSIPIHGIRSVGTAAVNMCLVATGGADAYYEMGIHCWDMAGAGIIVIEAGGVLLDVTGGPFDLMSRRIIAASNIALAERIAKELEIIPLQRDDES
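CHO-M1 cells (CHO stably expressing M1 receptor), compound up to 46 uM final, stimulated with carbachol (50 uM as added) in buffer with 50mM LiCl, pH 7.4, 30 min at 37C. Cytosolic IP1 read by TR-FRET; AC50 from Hill fits.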
PNC assembly inh: perinucleolar compartment assembly inhibition | activity change (PNC), negative = inhibition, % at 10 µM | PC3M PTB-GFP, PNC prevalence imaging, 16 h; stronger effect = lower value | 140,000 compounds, 3.1% hits;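 active means readout at or below -70, meaning at least 70% loss of cells showing the perinucleolar compartment, a nuclear body marking cancer cells; inconclusive means readout between -30 and a set limit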;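 further: plate controls were DMSO wells for no effect and camptothecin positive control wells for full effect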
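PC3M cells stably expressing PTB-GFP, 750–1000 cells/well, treated 16 h at 37 °C with compound (23 nl of library stock), in duplicate. After paraformaldehyde fixation and Hoechst stain, imaged at 20x; PNC prevalence scored by image analysis.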
Active calls of the source: *; ? = inconclusive; nt = not tested or not shown; [ ] = dose if it differs, or a comment. Hits are enriched below; roughly 11% of the tested compounds scored in any of these assays. Unless noted, the call rests on the fitted dose curve; in most records, active means well fitted curve in the direction sought with a large enough effect; inconclusive means small, poorly fitted or top-dose-only effect, or another doubt; inactive means no such curve, though single readings can be large; an effect the other way counts as inactive or inconclusive. Unless noted, on the % scale 0 is the no-effect control and ±100 the full control effect.

SMILES	HPGD block	12-hLO inh	IMPase Li cell	ALDH1A1 block	IMPase inh	PNC assembly inh
COc1cc(N(C)C)c([N+](=O)[O-])cc1C(=O)NC(C)CNc1ccc([N+](=O)[O-])cc1Cl (stereo unspecified)	-20%	2%	10%	1.6µM*	-7	52
CCCn1cc(SCC(=O)NCC2CCCO2)c2ccccc21 (stereo unspecified)	?	2%	28%[38.3 µM]	?	0	-12
COc1ccc2c(c1)-c1ccccc1S(=O)(=O)N2C(C)=O	-20%	3%	-15%[38.3 µM]	?	6	-114*
COc1ccc(Br)c2c1-c1nc(NC(=O)c3cccc(C)c3)sc1C2	nt	nt	nt	nt	-4	nt
CCN(CC)CCc1c(C)[nH]c(C(=O)OCc2ccccc2)c1C	-3%	9%	19%[38.3 µM]	20µM*	8	?
CCCCC(=O)Nc1cccc(NC(=O)c2ccccc2Br)c1	-4%	-3%	20%[38.3 µM]	-8%	6	9
CCOC(=O)CC(=O)CSc1nc2nc(C)cc(C)n2n1	16µM*	-9%	9%[38.3 µM]	13µM*	7	?
COc1ccc(-c2csc(Cc3nnc4n3CCCCC4)n2)cc1	-24%	-1%	22%[38.3 µM]	-1%	-5	?
COc1ccc(CCCC(=O)NC2CCCCC2)cc1	?	-2%	7%[38.3 µM]	7%	-5	15
CC(C)CC(=O)O/N=C1\C(=O)N(Cc2ccc(Cl)cc2)c2ccc([N+](=O)[O-])cc21	14µM*	-26%	-2%[38.3 µM]	?	-6	14
COc1ccc(-c2cc(C(F)(F)F)nc(SCCC(=O)Nc3ccc(F)cc3F)n2)cc1	nt	nt	nt	nt	10	nt
Cc1cccc(-c2nnc(SCc3nc4ccccc4[nH]3)n2Cc2ccco2)c1	nt	-10%	nt	16%	-18	-9
CCCCCc1cc(O)c2c(C)cc(=O)oc2c1	-20%	-2%	?	1.8µM*	-6	3
CCC1C(=O)CC(c2ccco2)NC1c1ccco1 (stereo unspecified)	-12%	-3%	6%	?	9	-100*
Oc1ccc(C=Nc2cccc3ncccc23)c(O)c1	-7%	0%	22%[38.3 µM]	-2%	-2	-11
CCCOC(=O)/C(=C\C=C\c1ccco1)NC(=O)c1ccccc1	nt	nt	17%	20µM*	nt	nt
CC1(C)CC(=O)C(C(C2=C(O)CC(C)(C)CC2=O)c2cccc(O)c2)C(=O)C1 (stereo unspecified)	-9%	-11%	-1%[38.3 µM]	14µM*	1	40
COc1ccc(NC2CC(=O)N(c3ccccc3)C2=O)cc1 (stereo unspecified)	-3%	-4%	8%[38.3 µM]	?	1	-5
Cc1csc(NC(=O)CSc2nc3sc(C)c(C)c3c(=O)[nH]2)n1	13µM*	1%	10%[38.3 µM]	18µM*	-4	?
COc1ccc(CN2CCN(C(=O)c3ccco3)CC2)cc1OC	nt	nt	18%	20µM*	nt	nt
Cc1ccc(C(=O)c2cc(C)sc2NC(=O)CN2CCN(C(=O)c3ccco3)CC2)cc1	nt	-27%	nt	25µM*	17	-22
Cc1ccc(S(=O)(=O)N(C(=O)c2ccncc2)c2ccc(OC(=O)c3ccncc3)c3ccccc23)cc1	20µM*	-14%	22%	4µM*	18	8
OCCSc1ncnc2c1oc1ccccc12	25µM*	-4%	-13%[38.3 µM]	?	0	-16
O=C(c1cc2ccccc2[nH]1)N1CCOCC1	-4%	4%	-1%	7%	nt	-1
O=C(O)COc1c(Cl)cc(/C=C2\NC(=O)NC2=O)cc1Br	nt	nt	20%	18µM*	nt	nt
CSc1ccccc1NC(=O)CN(C)CC(=O)Nc1ccc(N2CCOCC2)cc1	nt	nt	7%	-5%	nt	nt
COCCOC(=O)C1=C(C)NC(=O)NC1c1ccc(-c2cc(Cl)ccc2Cl)o1 (stereo unspecified)	nt	nt	1%	3.2µM*	nt	nt
CC(C)c1ccc(NC(=O)c2cn(C3CCCCC3)c(=O)c3c2c2ccccc2n3C)cc1	nt	nt	nt	nt	-1	nt
CCc1cccc(C)c1NC(=O)C1CCCO1 (stereo unspecified)	-1%	3%	6%[38.3 µM]	13%	5	?
CCOC(=O)c1c(/N=C/C2=C(O)CC(C)(C)CC2=O)sc(C)c1C	-5%	1%	-2%	7.1µM*	nt	-6
